{"source": "PubChem BioAssay (EPA / NIEHS)", "note": "Activity calls are given as the source filed them. The calls were made as follows: active = hit-call score of the fitted dose curve at least 0.9, where 1 is the maximum; inactive = score below 0.9."}
{"read-out": "Matrix Metallopeptidase 1 (MMP1), MMP1 (gene 4312)", "assay": "BSK_hDFCGF_MMP1: BioMAP Diversity Plus: hDFCGF Assay for Matrix Metallopeptidase 1 (MMP1) Biomarker Activity (AID 2283064)", "conditions": "primary human foreskin fibroblasts; actives raise or lower the signal", "protocol": "BSK_hDFCGF is a cell-based, multiplexed-readout assay that uses foreskin fibroblast, a human skin primary cell, with measurements taken at 24 hours after chemical dosing in a 96-well plate.BSK_hDFCGF_MMP1 is an assay component measured in the BSK_hDFCGF assay. It measures MMP-1 antibody related to regulation of gene expression using ELISA technology.Data from the assay component BSK_hDFCGF_MMP1 was analyzed into 1 assay endpoint. This assay endpoint, BSK_hDFCGF_MMP1, was analyzed with bidirectional fitting relative to DMSO as the negative control and baseline of activity. Using a type of binding reporter, gain or loss-of-signal activity can be used to understand changes in the signaling as they relate to the gene MMP1. Furthermore, this assay endpoint can be referred to as a primary readout, because this assay has produced multiple assay endpoints where this one serves a signaling function. To generalize the intended target to other relatable targets, this assay endpoint is annotated to the protease intended target family, where the subfamily is matrix metalloproteinase.\nThe levels of cell surface (or secreted, indicated by the prefix \"s\") biomarker endpoints were measured by ELISA. Overt cytotoxicity to cells in confluent adherent cultures (all systems other than the BT system) was assessed by measuring total protein levels using sulforhodamine B (SRB) staining in parallel cultures at the time of biomarker measurements, indicated as SRB endpoints. For proliferation assays for adherent cell types, individual cell types are cultured at sub-confluence and relative cell numbers quantified by SRB staining at time points optimized for each system (48 h: 3C and CASM3C systems; 72 h: BT and HDF3CGF systems; 96 h: SAg system). SRB was performed by staining cells with 0.1% SRB after fixation with 10% TCA and reading wells at 560 nm.Viability and proliferation of PBMC (T cells) was quantified by Alamar Blue reduction for the SAg and BT systems. For PBMC viability (referred to as PBMC Cytotoxicity within the assay endpoint names), cells were plated (75,000/well in a 96-well plate) and then chemical samples added for 1 h before addition of activators, SEB and TSST-1 (20 ng/mL final concentration each). Cells were incubated for 90 h. Then, Alamar Blue (20 uL/well) (Invitrogen, Cat DAL1100) was added for 6 h, and the plates were read with a fluorescence microplate reader at 546/580 nm (excitation/emission). For PBMC proliferation, cells were plated and activated as above but incubated for only 16 h prior to addition of Alamar Blue. Plates were read after 6 h."}
{"compound": "CCCCCCCC1CCC(=O)O1", "note": "(stereo not given)", "outcome": "inactive"}
{"compound": "CCCCCCCCCCCCCCO", "outcome": "inactive"}
{"compound": "CC(C)c1nnc2ccc(-c3ocnc3-c3cc(F)ccc3F)cn12", "AC50": "385 nM (active)"}
{"compound": "C[C@]12C=CC(=O)C=C1CC[C@H]1[C@@H]3C[C@@H](O)[C@](O)(C(=O)CO)[C@@]3(C)C[C@H](O)[C@@]12F", "AC50": "148 nM (active)"}
{"compound": "CCn1nc(C)c2c1C(=O)NCC(c1ccc(O)cc1)=N2", "outcome": "inactive"}
{"compound": "Cc1cccc(O)c1C", "outcome": "inactive"}
{"compound": "COS(C)(=O)=O", "outcome": "inactive"}
{"compound": "O=C(O)c1cccc(C(=O)O)c1", "outcome": "inactive"}
{"compound": "c1ccc2ncccc2c1", "outcome": "inactive"}
{"compound": "Cc1nccn1-c1ccc(Sc2cccc(C3(C(N)=O)CCOCC3)c2)cc1", "AC50": "2900 nM (active)"}
{"compound": "NC(=O)N1c2ccccc2C=Cc2ccccc21", "outcome": "inactive"}
{"compound": "C=CCc1cc(S(=O)(=O)c2ccc(O)c(CC=C)c2)ccc1O", "AC50": "31000 nM (active)"}
{"compound": "CC(C)CC(C)O", "note": "(stereo not given)", "outcome": "inactive"}
{"compound": "CCN(CC)C(=S)SSC(=S)N(CC)CC", "AC50": "3270 nM (active)"}
{"compound": "FC(F)(F)C(F)(F)C(F)(F)C(F)(F)C(F)(F)C(F)(F)I", "outcome": "inactive"}
{"compound": "CCCCC(CC)C(=O)OCCOCCOCCOC(=O)C(CC)CCCC", "note": "(stereo not given)", "outcome": "inactive"}
{"compound": "OCC(CO)(CO)CO", "outcome": "inactive"}
{"compound": "CC(C)CCCCCCOC(=O)C1CCCCC1C(=O)OCCCCCCC(C)C", "note": "(stereo not given)", "outcome": "inactive"}
{"compound": "COc1cc(C(C)C)c2c(c1)S(=O)(=O)N(COc1cc(=O)n3cccc(OCCN4CCCCC4)c3n1)C2=O", "AC50": "1300 nM (active)"}
{"compound": "OCc1ccccc1", "outcome": "inactive"}
{"compound": "O=c1[nH]cnc2c1ncn2[C@H]1CC[C@@H](CO)O1", "outcome": "inactive"}
{"compound": "OC[C@H]1O[C@@](CO)(O[C@H]2O[C@H](CO)[C@@H](O)[C@H](O)[C@H]2O)[C@@H](O)[C@@H]1O", "outcome": "inactive"}
{"compound": "Cc1ccc(S(=O)(=O)NC(=O)NN2CCCCCC2)cc1", "outcome": "inactive"}
{"compound": "NC(N)=O", "outcome": "inactive"}
{"compound": "OC[C@H]1O[C@@H]2O[C@H]3[C@H](O)[C@@H](O)[C@@H](O[C@H]4[C@H](O)[C@@H](O)[C@@H](O[C@H]5[C@H](O)[C@@H](O)[C@@H](O[C@H]6[C@H](O)[C@@H](O)[C@@H](O[C@H]7[C@H](O)[C@@H](O)[C@@H](O[C@H]1[C@H](O)[C@H]2O)O[C@@H]7CO)O[C@@H]6CO)O[C@@H]5CO)O[C@@H]4CO)O[C@@H]3CO", "outcome": "inactive"}
{"compound": "O=S1(=O)CCCO1", "outcome": "inactive"}
{"compound": "CCCOc1ccc(S(=O)(=O)N2CCN(CC)CC2)cc1-c1nc2c(CC)n(Cc3ccccn3)nc2c(=O)[nH]1", "outcome": "inactive"}
{"compound": "CCc1cccc(CC)c1N", "outcome": "inactive"}
{"compound": "CC1(C)C(=O)N(Cl)C(=O)N1Cl", "outcome": "inactive"}
{"compound": "CC(C)C(=O)Nc1ccc([N+](=O)[O-])c(C(F)(F)F)c1", "outcome": "inactive"}
{"compound": "C[C@@H](Oc1ccc(CNC(=O)c2cccnc2Oc2ccc3c(c2)OCO3)c(F)c1)C(=O)O", "outcome": "inactive"}
{"compound": "O=C(O)[C@H](O)[C@@H](O)C(=O)O", "outcome": "inactive"}
{"compound": "O=C1CN(N=Cc2ccc([N+](=O)[O-])o2)C(=O)N1", "outcome": "inactive"}
{"compound": "CCCCN1C(=O)[C@@H]([C@H](O)C2CCCCC2)NC(=O)C12CCN(Cc1ccc(Oc3ccc(C(=O)O)cc3)cc1)CC2", "AC50": "7180 nM (active)"}
{"compound": "CC(=O)c1ccccc1", "outcome": "inactive"}
{"compound": "Cc1ncc([C@@H](CCCCCCc2ccc3c(n2)NCCC3)CC(=O)O)cn1", "outcome": "inactive"}
{"compound": "OCc1c[nH]c2ccccc12", "AC50": "655 nM (active)"}
{"compound": "C=CN1CCCC1=O", "outcome": "inactive"}
{"compound": "OCCNCCO", "outcome": "inactive"}
{"compound": "c1ccc2cc3ccccc3cc2c1", "outcome": "inactive"}
